Screening data deposited in PubChem BioAssay by National Center for Advancing Translational Sciences (NCATS).
PTHR1 ag = activates the human parathyroid hormone receptor PTHR1. 410,000 tested, 0.075% active. Q03431. Potency, µM (top dose mostly 115 µM), actives largely listed as activators. HEK293 GP2 PTHR1 cells, GloSensor cAMP luminescence, 1 h; note: nearly all actives have a fitted effect of over 55% in size
Target sequence (Q03431 whole entry, looked up): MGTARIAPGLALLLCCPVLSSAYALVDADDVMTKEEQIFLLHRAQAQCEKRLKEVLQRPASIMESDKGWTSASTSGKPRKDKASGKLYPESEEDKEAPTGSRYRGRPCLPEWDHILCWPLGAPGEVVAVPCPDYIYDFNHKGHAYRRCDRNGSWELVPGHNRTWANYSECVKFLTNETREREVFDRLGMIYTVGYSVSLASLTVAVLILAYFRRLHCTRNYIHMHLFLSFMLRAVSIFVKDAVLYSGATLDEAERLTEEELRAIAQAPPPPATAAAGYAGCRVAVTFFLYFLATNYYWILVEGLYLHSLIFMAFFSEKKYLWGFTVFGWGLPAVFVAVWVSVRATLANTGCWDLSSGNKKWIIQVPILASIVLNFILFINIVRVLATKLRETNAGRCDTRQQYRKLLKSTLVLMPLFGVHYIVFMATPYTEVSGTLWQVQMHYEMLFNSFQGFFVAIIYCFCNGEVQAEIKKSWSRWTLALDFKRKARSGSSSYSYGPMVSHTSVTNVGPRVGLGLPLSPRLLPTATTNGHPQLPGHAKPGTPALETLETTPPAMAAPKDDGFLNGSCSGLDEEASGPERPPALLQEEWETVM
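HEK-293-derived GP2 cells expressing PTHR1 and a GloSensor cAMP reporter, 3,000/well, plated overnight, given luciferin plus IBMX (each 0.5 mM as added) for 1 h at 37 °C, then compound for 1 h at 37 °C. Luminescence was read after 15 min at room temperature.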
TRHR agonist-1 = agonists of human TRH receptor; 360,000 tested, 0.18% active; P34981; activation, % at 2 µM; TRHR cells, calcium flux fluo-8, FDSS agonist mode; in the data active = activation above about 30%
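Steps: seed TRHR cells overnight; add fluo-8 no-wash Ca dye, RT 30 min–1.5 h; record 10 s baseline; pin-transfer compounds; monitor fluorescence 1 cycle/s for the agonist window. Calcium increases flag candidate agonists.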
TRPML1 blocker = blocks the human TRPML1 channel. activity change, negative = inhibition, % (concentration not given with the values). TRPML1-inducible cells, Ca2+ dye fluorescence, FDSS; active compounds read low; inhibition of EC80 agonist-evoked calcium signal. 390,000 tested, 0.02% active; in the data active = activity change below about -50%; inconclusive = between about -30% and that limit;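 note: stimulus is agonist 54-4 at its EC80 concentration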
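Tet-induced TRPML1-DL cells loaded with Ca8 no-wash calcium dye were read kinetically on FDSS. Compound addition was followed by EC80 agonist 54-4 (4 uM final); inhibition was read over 110 s.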
TRHR enhancer-1 = TRH receptor (human) allosteric enhancement | enhancement, % at 2 µM | P34981 | TRHR cells, fluo-8 calcium fluorescence, EC20 TRH enhancement | 360,000 tested, 0.66% active | AID 493056; in the data active = enhancement above about 30%
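Enhancer read-out: after compound pinning and an initial kinetic agonist-mode read, an EC20 of TRH (10 nM final) was injected and fluo-8 calcium signal (Ex 480/Em 530) followed at 1 s/cycle for 100 cycles in TRHR-expressing cells.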
TRPML1 ag = agonists of human TRPML1 channel. Q9GZU1. TRPML1-expressing cells, Ca2+ dye fluorescence, FDSS. activation, % (test concentration not listed). 410,000 tested, 0.12% active. AID 624414; in the data active = activation above about 50%; inconclusive = mostly about 30% to 49%
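Tetracycline-induced TRPML1-DL cells are seeded and incubated overnight before loading with a no-wash Ca2+ dye and quencher. Agonist activity is taken from the 110 s fluorescence read following compound pin-transfer on an FDSS, before EC80 54-4 challenge.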
HEK293 tox = cytotoxic in the GLP-1 receptor inverse agonist counter-screen | HEK293 cAMP-luciferase reporter cells, luminescence, 24 h | 410,000 tested, 0.13% active | Potency, µM (top dose mostly 38.3 µM), most hits filed as inhibitors | AID 624418;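 note: loss of luciferase light is scored as toxicity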
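Quantitative HTS format, 1536 wells, 200 cells/uL seeded. Compounds: 23 nL, 24 h, 37 °C. Detection: luciferase reagent, luminescence at 12 min RT; decreased signal taken as cytotoxic.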
TRHR enhancer-2 = human TRH receptor allosteric enhancement confirmation. shares compounds with TRHR enhancer-1. TRH receptor cell assay, enhancer confirmation qHTS. activity change, negative = inhibition, % at 46.1 µM. 970 tested, under 10 active. AID 493076;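 note: compound effect scored on response to added TRH at EC20 of 10 nM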
TRHR agonist-2 = confirmation of human TRH receptor agonists. shares compounds with TRHR enhancer-1. TRHR-expressing cells, agonist activation read-out. Potency, µM (doses to about 46.1 µM), hits mostly activators. 970 tested, 8% active. AID 493078; note: nearly all actives have a fitted effect of over 75% in size
Numbers stand for hits; - = inactive; ? = inconclusive; . = no result given; ! = a repeat was not active; [ ] = dose if it differs, or a comment. An excerpt weighted towards active compounds, which were near 0.93% of everything screened. Unless noted, calls come from the whole dose curve; as a rule, active = well fitted curve in the direction sought with a large enough effect; inconclusive = small, poorly fitted or top-dose-only effect, or another doubt; inactive = no such curve, though single readings can be large; an effect the other way counts as inactive or inconclusive.

SMILES	PTHR1 ag	TRHR agonist-1	TRPML1 blocker	TRHR enhancer-1	TRPML1 ag	HEK293 tox	TRHR enhancer-2	TRHR agonist-2
CN(C)c1ccc(/C=N\Nc2ccc([N+](=O)[O-])cc2[N+](=O)[O-])cc1Br	.	.	.	.	-	.	.	.
O=S(=O)(c1ccc(Cl)cc1)N1CCN(c2nc(-c3cccc(Br)c3)nc3ccccc23)CC1	.	-	-	-	-	.	.	.
COc1cc(C(=O)NC2CCCC2)c(Br)c(OC)c1OC	-	-	-	49	-	-	-	-
O=C(CNC(=O)c1ccccc1Cl)OC(C(=O)Nc1cc(C(F)(F)F)ccc1Cl)c1ccccc1 (centres undefined)	.	-	.	-	.	.	.	.
COc1ccc(CNC(=S)Nc2cc(C)ccc2C)cc1	-	-	-	-	-	-	.	.
S=C(NCc1ccco1)Nc1ccc(N2CCOCC2)cc1	-	-	-	53	-	-	-	-
CCN(CC)CCNS(=O)(=O)c1ccc2c3c(cccc13)C(=O)N2	-	-	-	-	-	-	.	.
Cc1ccc(S(=O)(=O)/N=C2\C=C(Nc3cccc(C(=O)O)c3)C(=O)c3ccccc32)c(C)c1	-	-	-	61	-	?	-	-
Cc1cc2ccccc2c[n+]1C1CCCCC1	.	.	.	.	-	.	.	.
Nc1c(Br)cc(/C=C/c2ccnc3ccccc23)cc1Br	.	.	.	.	-	.	.	.
COc1ccc(Cn2c(CO)cnc2SCC(=O)Nc2cccc(NC(C)=O)c2)cc1	-	-	-	32	-	-	.	.
COc1cc(/C=C2\SC(=S)N(Nc3ccccc3)C2=O)ccc1O	-	35	-	-	-	10µM	-	16µM
CC(=O)c1c(C)[nH]c(C(=O)CN2CCN(S(=O)(=O)c3ccccc3[N+](=O)[O-])CC2)c1C	-	-	-	45	-	-	-	-
O=C(NC1CCCCCC1)c1ccc(=O)n(Cc2ccccc2)n1	-	-	-	55	-	-	-	-
CC(=O)Oc1c(Sc2ccccc2[N+](=O)[O-])c(C)nn1C(C)(C)C	-	-	-	58	-	-	-	?
CCOC(=O)C1CCN(C(=O)c2cccc(C(=O)N3CCC(C(=O)OCC)CC3)c2)CC1	-	-	-	-	-	-	.	.
CNCc1nc(-c2ccc[nH]2)c2cc(Cl)ccc2n1	.	.	.	.	-	.	.	.
O=C(Cc1ccccc1)NCC(=O)OCC(=O)c1cccc2ccccc12	.	.	.	.	-	.	.	.
Cc1cc2c(s1)c1cnn(Cc3cc(F)cc(F)c3F)c(=O)c1n2C	.	-	.	-	.	.	.	.
COc1cccc(C2=CC(c3ccccc3O)NC(C)(C)N2)c1 (centres undefined)	.	.	.	.	-	.	.	.
S=C(NCCCc1cnc[nH]1)NCCCN(CCc1ccccc1)c1ccc(Br)cn1	.	.	.	.	-	.	.	.
COC(=O)c1ccccc1NC(=O)Cn1nc(C(F)(F)F)c2c1CCCC2	-	-	?	57	-	-	-	-
CC(C)c1cccc(NC(=O)COC(=O)c2ccccc2OCc2cccc(Br)c2)c1	.	.	.	.	-	.	.	.
CCOc1ccc(-c2csc3ncn(-c4ccc(OC)cc4)c(=O)c23)cc1	-	-	-	44	-	-[0.307 µM]	-	-
Cc1cccc(CCN2C(Nc3ccccc3)=NC[C@@H]2CC(C)C)c1	-	41	-	-	-	-	.	.
SMILES	PTHR1 ag	TRHR agonist-1	TRPML1 blocker	TRHR enhancer-1	TRPML1 ag	HEK293 tox	TRHR enhancer-2	TRHR agonist-2
c1coc(CNc2ncnc3c2nc2n3CCCC2)c1	.	.	.	.	-	.	.	.
Cc1nc(N2CCOCC2)nc(OC(C)C)c1[N+](=O)[O-]	-	-	-	58	-	-	-	-
O=[N+]([O-])c1ccc(/C=C/C2=NN(c3ccccc3)C(c3ccco3)C2)o1 (centres undefined)	-	40	-	-	-	-	-	?
Nc1nc(N)c2c(OCc3ccc(C(F)(F)F)cc3)cccc2n1	.	.	.	.	-	.	.	.
Brc1ccc(/C=N/Nc2ccc3ccccc3n2)cc1	-	-	-	51	-	-	-	-
O=c1oc2c(CN3CCN(CCO)CC3)c(O)ccc2cc1-c1ccccn1	-	33	-	-	-	-	-	?
COc1ccc(/C=C/C2=CC(C)(C)NC(=S)N2)cc1OC	-	-	-	-	-	?	.	.
CCc1ccc(-c2nc3c(=O)n(C)c(=O)nc-3n(CC)n2)cc1	.	.	.	.	-	.	.	.
C=C1NN(C)C(=O)N1c1ccc(OC)cc1	.	.	.	.	-	.	.	.
CCc1ccc2occ(CC(=O)Nc3ccc(C)c(C)c3)c2c1	-	-	-	63	-	-	-	-
COc1ccc(/C=C/c2ccnc3ccccc23)c(OC)c1	.	.	.	.	-	.	.	.
CCn1c(-c2ccco2)n[nH]c1=S	-	-	-	-	-	-	.	.
CC(C)(C)n1ncc2c(=O)n(Cc3c(Cl)cccc3Cl)cnc21	.	.	-	.	-	.	.	.
Cc1cccc(NS(=O)(=O)c2cc3c4c(c2)CCN4C(=O)CC3)c1C	-	-	-	45	-	-	-	-
CN(C)c1ccc(C(C(=O)NCC2CCCO2)N(C(=O)c2snc(C(N)=O)c2N)c2ccc3c(c2)OCO3)cc1 (centres undefined)	-	-	-	53	-	-	-	-
O=C(NCc1cn(-c2ccccc2)nc1-c1ccccc1)c1ccc([N+](=O)[O-])cc1	-	-	-	44	-	-	-	-
COc1cccc2c(=O)c3ccoc3n(C)c12	-	-	.	42	.	-	-	-
CC(C)(C)NC(=O)CSc1nc2cccnc2n1C1CCCCC1	-	-	-	51.0	-	-	-	-
CC1=NNC(=O)/C1=C\c1cn(-c2ccccc2)nc1-c1ccc(F)cc1	-	-	-	-	-	?	.	.
COc1cc2c(cc1OC)/C(=C/c1ccc(N(C)C)cc1)C=C2	.	.	.	.	-	.	.	.
CCc1ccccc1N(CC(=O)N/N=C/c1ccc(OC(=O)OC)c(OC)c1)S(C)(=O)=O	-	43	-	-	-	-	-	-
COc1cc(NC(=O)CCS(=O)(=O)c2ccc3c(c2)n(C)c(=O)c(=O)n3C)cc(OC)c1	22µM!	-	-	-	-	-	.	.
CCCCCn1c(CN2CC(C)OC(C)C2)nc2c1c(=O)n(C)c(=O)n2C (centres undefined)	-	-	-	42	-	-	-	-
